The record followed here is PubChem BioAssay (NCI).

This is part of a sample that, as a whole, favours compounds with a hit. Of some 83,000 tested, about 20% had one in any assay.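 Each cell line was grown in a 96-well plate and treated with one concentration of compound for 48 hours. Values below 10 were considered active.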 A number with no mark means an inactive call. Activity calls are given as the source filed them.

One assay relates to K-562 leukemia. The assay is described as follows: NCI-60 one-dose screen, 48 h (100 = growth as untreated, 0 = no growth, -100 = all killed). The following applies: 10 µM.
`O=C(N/N=C/c1cc2ccccc2c2ccccc12)c1cc(O)c(O)c(O)c1`: the growth is 20.2%. The same measure, in the same setting: with `COc1ccc(-c2nn(-c3cccc(NC(=O)c4cc(C(F)(F)F)cc(C(F)(F)F)c4)c3)cc2-c2ccncc2)cc1Cl` the figure was 31.3%; with `O=S(=O)(NCCCNc1nccc(-c2c(-c3ccc(F)cc3)nc3sccn23)n1)c1ccc(F)cc1`, 13.5%; with `COc1ccc(-c2nn(-c3cccc(NC(=O)c4ccc(N5CCOCC5)c(C(F)(F)F)c4)c3)cc2-c2ccncc2)cc1Cl`, 23.6%. On the same count and under the same terms, under `CCCCCCN1CCN(Cc2ccc(N(CC)CC)cc2)C(=O)C1=O` stands 11.7%; under `COc1ccc(Oc2nc(NC3CCCC3)nc(Sc3ccc(OC)cc3)n2)cc1`, 53.3%. Same read-out and setting: with `COc1ccc(-c2nn(-c3cccc(NC(=O)Nc4cccc(C(F)(F)F)c4)c3)cc2-c2ccncc2)cc1Cl` the figure was 8.89% (active); with `COc1ccc(-c2nn(-c3cccc(NC(=O)Nc4ccccc4)c3)cc2-c2ccncc2)cc1Cl`, 10.4%. Take `CCOC(=O)c1ccoc1`: the growth was 93.8%. Same read-out and setting: under `COc1ccc(/C=C/C(C)=N/OCC(=O)O)cc1` stands 99.9%. The same measure, in the same setting: under `CN(C)Cc1cn(-c2ncc(-c3ccc(C(F)(F)F)cc3)c(NC3CCCCCC3)n2)nn1` stands 38.2%. On the same count and under the same terms, under `COc1cccc(C(=O)Nc2ccc(CN3CCc4nc5cc(OC)c(OC)cc5cc43)cc2)c1` stands 24.5%; under `O=[N+]([O-])c1cccc(-c2ncc(-c3ccc(Cl)cc3Cl)[nH]2)c1`, -23.6% (active); under `CCN(CC)CCSCCN(CC)CC`, 100%. For `COc1ccc([N+](=O)[O-])c(C(=O)O)c1`, the growth is 88.6%. Still for that read-out and setting: with `CNc1ncc(-c2ccc(C(F)(F)F)cc2)c(NC2CCCCCC2)n1` the figure was 76.2%; with `CN(C)c1ccc(/C=C/C=N/NC(=O)c2cc(O)c(O)c(O)c2)cc1`, 27.1%.

Turning to `O=C(Nc1cccc(-n2cc(-c3ccncc3)c(-c3ccc(O)c(Cl)c3)n2)c1)c1ccc(N2CCOCC2)c(C(F)(F)F)c1`, the growth was 3.17% (active). The same measure, in the same setting: under `Cc1ccc(CC#N)cc1C` stands 73.8%; under `O=c1oc2cc(OS(=O)(=O)c3ccccc3)ccc2c2c1CCCCC2`, 37.4%.

Consider `CCOC(=O)C(NC(=O)C(Cl)Cl)C(O)c1ccccc1` (stereo unspecified), for which the growth was 87.5%.

For the molecule `C/C(N)=C(\C#N)C(=O)c1ccccc1`, the growth was 109%.

As to `Nc1ncnc2[nH]c(=O)[nH]c12`, the growth is 46.5%. For the molecule `COc1ccc(-c2nn(-c3cccc(NC(=O)c4cccc(C(F)(F)F)c4)c3)cc2-c2ccncc2)cc1Cl`, the growth is 14.8%.

`O=C1CC[C@@H]2CCCC[C@@H]2C1`: the growth is 110%.

`Cc1ccc(S(=O)(=O)OCCN(CCOS(=O)(=O)c2ccc(C)cc2)c2c[nH]c(=O)[nH]c2=O)cc1`: the growth is 105%.

Consider `FC(F)(F)c1ccc(-c2cnc(-n3cc(COCCN4CCCCC4)nn3)nc2NC2CCCCCC2)cc1`, for which the growth was -48.4% (active).

The test system of a further assay is MALME-3M melanoma. The description is as above. The following applies: 10 µM.
In the case of `O=S(=O)(NCCCNc1nccc(-c2c(-c3ccc(F)cc3)nc3sccn23)n1)c1ccc2ccccc2c1`, the growth was 50.3%.

Take `O=C(Nc1cccc(-n2cc(-c3ccncc3)c(-c3ccc(O)c(Cl)c3)n2)c1)c1ccc(Cl)c(Cl)c1`: the growth was 29.5%. `Cc1ccc(C)c(C(O)(c2cc(C)ccc2C)C2(O)CCCCC2)c1`: the growth was 91.7%. For `O=C(/C=C/c1cc2ccccc2[nH]c1=O)c1ccc2c(c1)OCO2`, the growth is 78%. Still for that read-out and setting: under `O=C(Nc1cccc(-n2cc(-c3ccncc3)c(-c3ccc(O)c(Cl)c3)n2)c1)Nc1ccc(Cl)c(Cl)c1` stands -27% (active). Same read-out and setting: with `O=C(Nc1ccc(OS(=O)(=O)c2ccccc2)cc1)C12CC3CC(CC(C3)C1)C2` the figure was 55.8%; with `COc1ccc(-c2nn(-c3cccc(NC(=O)Nc4ccc(Cl)c(C(F)(F)F)c4)c3)cc2-c2ccncc2)cc1Cl`, -8.87% (active); with `COc1ccc(-c2nn(-c3cccc(NC(=O)c4ccc(Cl)c(Cl)c4)c3)cc2-c2ccncc2)cc1Cl`, 58.4%. Still for that read-out and setting: under `CCOC(=O)CCC(NC(=O)c1ccc(N)cc1)C(=O)OCC` (stereo unspecified) stands 88.2%; under `O=C(Nc1ccccc1)Nc1cccc(-n2cc(-c3ccncc3)c(-c3ccc(O)c(Cl)c3)n2)c1`, 20.2%. As for `O=S(=O)(NCCNc1nccc(-c2c(-c3ccc(F)cc3)nc3sccn23)n1)c1ccc2ccccc2c1`, the growth was 81.2%. Still for that read-out and setting: with `O=C(Nc1cccc(-n2cc(-c3ccncc3)c(-c3ccc(O)c(Cl)c3)n2)c1)c1cc(C(F)(F)F)cc(C(F)(F)F)c1` the figure was 70.4%. For the molecule `O=C(N/N=C/c1cc2ccccc2c2ccccc12)c1cc(O)c(O)c(O)c1`, the growth was 49%. The same measure, in the same setting: with `COc1ccc(-c2nn(-c3cccc(NC(=O)c4cc(C(F)(F)F)cc(C(F)(F)F)c4)c3)cc2-c2ccncc2)cc1Cl` the figure was 42.5%. The same measure, in the same setting: under `O=S(=O)(NCCCNc1nccc(-c2c(-c3ccc(F)cc3)nc3sccn23)n1)c1ccc(F)cc1` stands 48.5%. On the same count and under the same terms, with `COc1ccc(-c2nn(-c3cccc(NC(=O)c4ccc(N5CCOCC5)c(C(F)(F)F)c4)c3)cc2-c2ccncc2)cc1Cl` the figure was 48.7%. `CCCCCCN1CCN(Cc2ccc(N(CC)CC)cc2)C(=O)C1=O`: the growth is 10.1%. Turning to `COc1ccc(Oc2nc(NC3CCCC3)nc(Sc3ccc(OC)cc3)n2)cc1`, the growth was 69.6%. As to `COc1ccc(-c2nn(-c3cccc(NC(=O)Nc4cccc(C(F)(F)F)c4)c3)cc2-c2ccncc2)cc1Cl`, the growth was -10.4% (active). Turning to `COc1ccc(-c2nn(-c3cccc(NC(=O)Nc4ccccc4)c3)cc2-c2ccncc2)cc1Cl`, the growth was 17.9%. With `CCOC(=O)c1ccoc1`, the growth is 100%. On the same count and under the same terms, under `COc1ccc(/C=C/C(C)=N/OCC(=O)O)cc1` stands 96.7%.

On to `CN(C)Cc1cn(-c2ncc(-c3ccc(C(F)(F)F)cc3)c(NC3CCCCCC3)n2)nn1`, for which the growth is 73.5%. Take `COc1cccc(C(=O)Nc2ccc(CN3CCc4nc5cc(OC)c(OC)cc5cc43)cc2)c1`: the growth is 51.8%. Still for that read-out and setting: under `O=[N+]([O-])c1cccc(-c2ncc(-c3ccc(Cl)cc3Cl)[nH]2)c1` stands 125%; under `CCN(CC)CCSCCN(CC)CC`, 106%.

Take `COc1ccc([N+](=O)[O-])c(C(=O)O)c1`: the growth is 105%. Same read-out and setting: with `CNc1ncc(-c2ccc(C(F)(F)F)cc2)c(NC2CCCCCC2)n1` the figure was 61.3%.

Take `CN(C)c1ccc(/C=C/C=N/NC(=O)c2cc(O)c(O)c(O)c2)cc1`: the growth was 88.9%. As to `O=C(Nc1cccc(-n2cc(-c3ccncc3)c(-c3ccc(O)c(Cl)c3)n2)c1)c1ccc(N2CCOCC2)c(C(F)(F)F)c1`, the growth was 21.3%.

Turning to `Cc1ccc(CC#N)cc1C`, the growth is 121%. Take `O=c1oc2cc(OS(=O)(=O)c3ccccc3)ccc2c2c1CCCCC2`: the growth is 66.7%. On the same count and under the same terms, under `CCOC(=O)C(NC(=O)C(Cl)Cl)C(O)c1ccccc1` (stereo unspecified) stands 108%; under `C/C(N)=C(\C#N)C(=O)c1ccccc1`, 90.5%. The same measure, in the same setting: with `Nc1ncnc2[nH]c(=O)[nH]c12` the figure was 104%. The same measure, in the same setting: under `COc1ccc(-c2nn(-c3cccc(NC(=O)c4cccc(C(F)(F)F)c4)c3)cc2-c2ccncc2)cc1Cl` stands 12.6%.

For the molecule `O=C1CC[C@@H]2CCCC[C@@H]2C1`, the growth is 98.8%. On the same count and under the same terms, under `Cc1ccc(S(=O)(=O)OCCN(CCOS(=O)(=O)c2ccc(C)cc2)c2c[nH]c(=O)[nH]c2=O)cc1` stands 117%; under `FC(F)(F)c1ccc(-c2cnc(-n3cc(COCCN4CCCCC4)nn3)nc2NC2CCCCCC2)cc1`, -86.3% (active).
